This is a sample that favours compounds with a hit; in the whole collection about 4.1% have one here.
ssDAF-12 act – S. stercoralis DAF-12 nuclear receptor activators, primary screen, cell-based, luminescence, HEK293, GRIP1 co-expression, lit1-tk-luc; Nuclear hormone receptor DAF-12 (Strongyloides stercoralis); HEK293 ssDAF-12/GRIP1 lit1-tk-luc reporter; % of 3 µM dafachronic acid response; activation, % at 6.8 µM; hit rate 1% among 370,000; AID 652126, 2013;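 active = activation above the mean over all tested compounds plus 3 SD, cut at about 0.9% in these data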
hcDAF12 agonist – H. contortus DAF-12 nuclear receptor activators, primary screen, cell-based, luminescence, HEK293, lit1-tk-luc reporter; activation, % at 6.8 µM; HEK293 hcDAF-12 lit1-tk-luc reporter; 0% DMSO, 100% Δ7-dafachronic acid; hit rate 1.4% among 370,000;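 active = activation above the mean of all tested compounds plus 3 SD, cut at about 5.5% in these data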
hgDAF12 agonist – H. glycines DAF-12 receptor agonists, primary screen, cell-based, luminescence, HEK293, GAL4 fusion, UAS-luciferase; Nuclear hormone receptor DAF-12 (Heterodera glycines), GAL4 fusion; HEK293 GAL4-hgDAF12 UAS-luciferase reporter, agonist luminescence; normalized to butyrate control; activation, % at 6.8 µM; hit rate 1.8% among 370,000;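 active = activation above a cutoff set at the mean of all screened compounds plus 3 SD, cut at about 10% in these data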
DAX1 inh-1 – DAX1 (NR0B1) inhibitors, primary screen, cell-based, HEK293, Gal4-DAX1, luciferase luminescence; Nuclear receptor subfamily 0 group B member 1 (Homo sapiens), P51843; HEK293 Gal4-DAX1 luciferase reporter; inhibition, % at 6.75 µM; hit rate 0.99% among 340,000; AID 504766, 2011;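 active = inhibition above the mean over all tested compounds plus 3 SD, cut at about 4.2% in these data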;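 also: inhibition shows as a rise in luminescence from relieved DAX1 repression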
Target sequence (P51843 207-470 limits assumed): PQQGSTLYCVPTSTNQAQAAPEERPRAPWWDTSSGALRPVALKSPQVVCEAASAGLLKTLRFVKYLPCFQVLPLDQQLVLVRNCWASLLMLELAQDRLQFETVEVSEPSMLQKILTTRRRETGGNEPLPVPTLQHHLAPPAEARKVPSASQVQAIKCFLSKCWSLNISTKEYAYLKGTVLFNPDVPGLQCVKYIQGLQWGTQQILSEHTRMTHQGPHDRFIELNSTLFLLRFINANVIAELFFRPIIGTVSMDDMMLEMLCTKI
DAX1 inh-2 – DAX1 (NR0B1) inhibitors on StAR promoter, primary screen, cell-based, luminescence, SF-1 (NR5A1), full-length DAX-1; hit rate 1.1% among 370,000; HEK293T StAR-luciferase reporter, SF-1/DAX-1 repression relief; inhibition, % at 6.8 µM; AID 652010, 2013;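 active = inhibition above the mean over all tested compounds plus 3 SD, cut at about 3.6% in these data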;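 also: higher inhibition means more luminescence from relief of DAX-1 repression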
DAX1 conf – DAX1 (NR0B1) inhibitors relieving SF-1 repression, confirmation, cell-based, luminescence, HEK293T, full-length DAX-1, SF-1 activated StAR promoter; inhibition, % at 6.8 µM; shares compounds with DAX1 inh-2; HEK293T StAR-promoter luciferase reporter, SF-1/DAX-1 repression; hit rate 87% among 2,400; AID 652134, 2013;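 active = inhibition above the average of every tested compound plus 3 SD, cut at about 3.8% in these data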
SF1 AF2mut Luc – StAR reporter signal changes without DAX1, counter-screen for DAX1 inhibitor project, cell-based, luminescence, AF-2 mutant SF-1, transactivation | shares compounds with DAX1 inh-2 | HEK293 StAR-luciferase, SF-1 AF2 mutant | inhibition, % at 6.8 µM | hit rate 78% among 2,400 | AID 652136, 2013;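 active = inhibition above the mean of all tested compounds plus 3 SD, cut at about 3% in these data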
Of the large screens only hits and unclear results are named; the others gave an inactive call (follow-up assays come after a bar, where shown).

CCOc1ccc(C(=O)Nc2nnc(SCC(=O)NCC3CCCO3)s2)cc1 (stereo unspecified)	hcDAF12 agonist 6.1, DAX1 inh-2 5.4 | DAX1 conf 4.2 | SF1 AF2mut Luc inactive
CCC(c1nc2ccccc2[nH]1)n1c(=O)c(-c2ccco2)nc2ccccc21 (stereo unspecified)	none (no result: DAX1 inh-1)
CC(Oc1cc2oc(=O)c3c(c2cc1Cl)CCC3)C(=O)N1C[C@H]2C[C@@H](C1)c1cccc(=O)n1C2 (stereo partly specified)	none
O=C(CSc1ccccc1)NC1CCCCCC1	hcDAF12 agonist 6.3, DAX1 inh-2 6.2 | DAX1 conf 7.7 | SF1 AF2mut Luc 3.8
O=C(Nc1ccc(Cl)cc1)Nc1ccccc1C(=O)O	DAX1 inh-2 5.3 | DAX1 conf 9.0 | SF1 AF2mut Luc 4.0
O=C(CSc1ccccn1)Nc1ccc(NC(=O)CSc2ccccn2)cc1	none
CCCN1CCN(C(=O)c2cc3c(s2)-c2ccccc2OC3)CC1	DAX1 inh-2 5.4 | DAX1 conf 9.9 | SF1 AF2mut Luc 5.2
Cc1cc(NC(=O)NC(=O)c2ccccc2F)no1	DAX1 inh-2 5.2 | DAX1 conf 8.7 | SF1 AF2mut Luc inactive
CCOC(=O)c1sc(=NC(=O)c2ccc(F)cc2)n(C)c1C	hcDAF12 agonist 6.0, DAX1 inh-2 6.8 | DAX1 conf 14.8 | SF1 AF2mut Luc 7.4
COc1ccc(N=C2C(=S)N(c3ccc(OC)cc3)C(=NS(=O)(=O)c3ccccc3)N2c2ccccc2)cc1	hgDAF12 agonist 13.2, DAX1 inh-2 8.2 | DAX1 conf inactive | SF1 AF2mut Luc 4.2
COC(=O)[C@]1(CNC(C)=O)CC(=O)N(Cc2ccc(Cl)cc2)[C@@H]1c1ccc(OC)cc1	none (no result: DAX1 inh-1)
CCC1(CC)Nc2ccccc2C(=O)N1c1ccc(OC)cc1	none
S=c1nc(-c2ccccc2)c(-c2ccccc2)n[nH]1	none
O=C(NCC1(N2CCCCC2)CCCCC1)c1cccc(NS(=O)(=O)c2ccccc2)c1	DAX1 inh-2 6.9 | DAX1 conf 8.3 | SF1 AF2mut Luc 4.1
C[C@H](CO)N1C[C@H](C)[C@@H](CN(C)S(=O)(=O)c2ccccc2)Oc2ccc(NC(=O)C3CCCCC3)cc2C1=O	none
C[C@H]1[C@@H](c2ccccc2)Oc2c(Cl)cccc2S(=O)(=O)N1C	none (no result: DAX1 inh-1)
Cc1ccc(OCC(=O)Nc2ccon2)c([N+](=O)[O-])c1	DAX1 inh-2 5.3 | DAX1 conf 6.5 | SF1 AF2mut Luc 3.7
COc1ccc(C(C(=O)N(C)C2CCCC2)N(Cc2ccc(F)cc2)C(=O)c2csc(N3CCOCC3)n2)cc1OC (stereo unspecified)	none (no result: DAX1 inh-1)
COc1ccc(S[C@]2(C(=O)N3CCCC3)CC(=O)N(P(=O)(OC)OC)[C@@H]2c2ccc(OC)cc2)cc1	none (no result: DAX1 inh-1)
O=[N+]([O-])c1ccc(Cl)c(S(=O)(=O)Nc2cccc(-c3ccc(N4CCOCC4)nn3)c2)c1	DAX1 inh-2 5.5 | DAX1 conf 9.5 | SF1 AF2mut Luc 4.5
O=c1c2cc(N3CCOCC3)ccc2[nH]c(=S)n1CCCN1CCCCCC1	none
Cc1ccn2cc(-c3ccc(NC(=O)c4ccco4)cc3)nc2c1	hgDAF12 agonist 11.4, DAX1 inh-2 5.0 | DAX1 conf 10.6 | SF1 AF2mut Luc 8.6
O=C1NC[C@@H](CCCCN2CCN(Cc3ccccc3)C(=O)C2=O)N(CCC2CCCCC2)C1=O	none (no result: DAX1 inh-1)
O=c1cccc(-c2ccc3ccccc3c2)o1	DAX1 inh-2 6.6 (no result: DAX1 inh-1) | DAX1 conf 5.0 | SF1 AF2mut Luc 3.1
CCc1cccc2c(C(=O)CN3C(=O)NC4(CCc5ccccc54)C3=O)c[nH]c12 (stereo unspecified)	DAX1 inh-2 12.4 | DAX1 conf 5.9 | SF1 AF2mut Luc inactive
O=c1oc2ccccc2cc1-c1cn2ccccc2n1	none
CCOC(=O)NN=C1c2ccccc2-c2ccccc21	none
CCCCNC(=S)N/N=C1\C(=O)c2cccc3cccc1c23	none
CC(=O)c1nn(-c2ccc(Cl)cc2)cc1C(=O)c1ccccc1	none
COc1ccc(NC(=O)NC2(C(=O)N3CCN(C)CC3)CCCCC2)cc1	none
CCOc1cc(C(=O)NN=C2CCCC2)cc(OCC)c1OCC	DAX1 inh-2 6.9 | DAX1 conf inactive | SF1 AF2mut Luc inactive
COc1ncc(-c2cc(C(C)=O)c3n(c2=O)CCC3)c(OC)n1	none (no result: DAX1 inh-1)
NC(=O)c1nsc(C(=O)N(Cc2cccnc2)C(C(=O)NCc2ccc(F)cc2)c2ccc(O)cc2)c1N (stereo unspecified)	none
COc1ccccc1NC(=O)c1ccc(Br)o1	none
O=C(NCC1(N2CCCCC2)CCCCC1)c1cccc(S(=O)(=O)Nc2ccc(F)cc2)c1	DAX1 inh-2 5.0 | DAX1 conf 5.2 | SF1 AF2mut Luc inactive
C=CCOc1c(Br)cc(/C=N/Nc2ccc(C(=O)O)cc2)cc1OCC	hgDAF12 agonist 11.9, DAX1 inh-2 7.3 | DAX1 conf 13.1 | SF1 AF2mut Luc 8.7
CN(C)c1cccc(-c2nccc(N3CCC(C(N)=O)CC3)n2)c1	none (no result: DAX1 inh-1, DAX1 inh-2)
COc1ccc(/C=N/Nc2ccc(C(=O)O)cc2)cc1OC	hcDAF12 agonist 6.1, hgDAF12 agonist 11.1, DAX1 inh-2 5.3 | DAX1 conf 16.6 | SF1 AF2mut Luc 5.8
Cc1ccc(-n2c(Cc3cccs3)nnc2SCc2ccc(C#N)cc2)cc1	none (no result: DAX1 inh-1)
CC(C)n1ncc2c(C(=O)Nc3cccc(S(=O)(=O)N(C)C)c3)cc(C3CC3)nc21	none
O=C(Nc1ccc(C(=O)N2CCCCC2)cc1)C1=CSCCO1	DAX1 inh-2 6.2 | DAX1 conf 4.7 | SF1 AF2mut Luc inactive
Cc1cccc(NC(=O)NC2CCCCCCC2)c1	DAX1 inh-2 5.7 | DAX1 conf 4.9 | SF1 AF2mut Luc 3.6
